Laboratory results reported in PubChem BioAssay AID1964107 (National Center for Advancing Translational Sciences (NCATS), 2024).
The campaign covered roughly 31,000 compounds. About 360 (1.2%) were called active. Not shown: some 8% with an inconclusive outcome. Calls follow the shape of the full dose curve. The list comes from a sample in which actives are over-represented; it also holds similar structures and randomly drawn compounds. A call without a number means that no potency is given here.

Biological target: Polyprotein P1234 (Chikungunya virus (strain S27-African prototype)) (UniProt Q8JUX6)
Test: Primary qHTS for inhibitors of NSP2Pro chikungunya virus (CHIKV); also: nearly all actives have a fitted effect of over 60% in size
Details: FRET peptide cleavage, fluorescence 1 h; series mostly up to 24.9 µM
Text: PI: Natalia J. Martinez Ph.D. National Center for Advancing Translational Sciences (NCATS), National Institute of Health (NIH), Rockville, Maryland Chikungunya virus (CHIKV) is a mosquito-borne RNA virus that has emerged as one of the most important global arboviral threats in the last decade. Although the first CHIKV vaccine has recently been FDA approved for use in healthy adults at increased risk, to date, there are no available antiviral drugs for CHIKV infection. CHIKV nsP2 protease plays a crucial role in the processing of the viral polypeptide precursor to release enzymes required for viral replication, thus making it a promising drug target for antiviral discovery. Here, we established a high-throughput pipeline to identify small molecule inhibitors of nsP2 proteolytic activity. The pipeline is composed of a suite of 1,536-well in vitro assays to support quantitative high-throughput (qHTS) screening campaigns. Specifically, we developed a fluorescence resonance energy transfer (FRET)-based assay using a fluorogenic peptide substrate encompassing an endogenous cleavage site and purified recombinant protease domain (nsP2pro). Using this assay, we interrogated ~37,000 small molecules, including those in drug repurposing libraries as well as chemically diverse and medicinal chemistry-friendly compounds. Hits were selected for follow-up validation against full-length nsP2 and an additional peptide. FRET-based 1,536-well assays for papain, hepatitis C virus NS3-4A, and human furin proteases were implemented to characterize compound selectivity. […] Novel compounds were identified to be potential nsP2 inhibitors and molecular docking analyses were performed to explain the binding mode of selected hits. In vitro antiviral activity was evaluated for a subset of compounds using a high-throughput CHIKV infection assay. To our knowledge, the pipeline presented here is unprecedented for CHIKV antiviral discovery research.
PROTOCOL TABLE (as described by Inglese J, Shamu CE and Guy RK. 2007) SEQUENCE No. (e.g., 1, 2, 3, etc.); […] (e.g., Cells, Incubation, Reagent, etc.); VALUE; DESCRIPTION. 1; Control / Compound; 20 nL; Echo 655 acoustic dispenser, Greiner 1536-well solid bottom black plate. 2; Enzyme; 4 uL; BioRAPTR FRD liquid dispenser (Beckman Coulter). 3; Incubation; 15 min; room temperature. 4; Reagent; 4 uL; 2.5 uM Peptide 2 substrate. 5; Incubation; 1 hr; room temperature. 6; Detection; Fluorescence; WiewLux microplate reader (PerkinElmer), 525 nm excitation, 598/25 nm emission. NOTES (numbers refer to sequence numbers above). 1. Briefly, 20 nL DMSO, positive control ZnAc (20nM final concentration), and test compounds were transferred into a 1,536-well solid bottom black plate (789176-F, Greiner One) via Echo 655 acoustic dispenser (Beckman Coulter). For primary screens, compounds were tested at 7 concentrations, 1:3 dilution points ranging from 25 uM to 34 nM. Follow-up confirmatory screens were carried out at 11 concentrations, 1:3 dilution points from 25 uM to 0.42 nM. 2. Four uL nsP2pro enzyme mix (150 nM final concentration) in 10 mM Tris-HCl pH 8.0 with 0.01% Tween 20 assay buffer was dispensed into the plate using a BioRAPTR FRD liquid dispenser (Beckman Coulter). 3. The plate was incubated at room temperature (protected from light) for 15 min 4. Four microliter of peptide 2 substrate (2.5 uM final concentration) in assay buffer was added to the plate. 5. After 1 hour, plates were immediately read on a ViewLux high-throughput CCD imager (Exposure = 10 sec, Gain = High, Speed = Slow, Binning = 2X). The above assay was also incorporated in the NCATS HTS facility41, which allowed for robotic liquid and compound dispensing, microplate handling, and fluorescence reading.. REFERENCE: Inglese J, Shamu CE and Guy RK, Reporting data from high throughput screening of small molecule libraries, Nature Chemical Biology, 2007, 3(8): 438-441. doi.org/10.1038/nchembio0807-438.
Potency is read from the fitted curve at half-maximal effect.

Polyprotein P1234 (Chikungunya virus (strain S27-African prototype)), sequence (Q8JUX6 whole entry, looked up): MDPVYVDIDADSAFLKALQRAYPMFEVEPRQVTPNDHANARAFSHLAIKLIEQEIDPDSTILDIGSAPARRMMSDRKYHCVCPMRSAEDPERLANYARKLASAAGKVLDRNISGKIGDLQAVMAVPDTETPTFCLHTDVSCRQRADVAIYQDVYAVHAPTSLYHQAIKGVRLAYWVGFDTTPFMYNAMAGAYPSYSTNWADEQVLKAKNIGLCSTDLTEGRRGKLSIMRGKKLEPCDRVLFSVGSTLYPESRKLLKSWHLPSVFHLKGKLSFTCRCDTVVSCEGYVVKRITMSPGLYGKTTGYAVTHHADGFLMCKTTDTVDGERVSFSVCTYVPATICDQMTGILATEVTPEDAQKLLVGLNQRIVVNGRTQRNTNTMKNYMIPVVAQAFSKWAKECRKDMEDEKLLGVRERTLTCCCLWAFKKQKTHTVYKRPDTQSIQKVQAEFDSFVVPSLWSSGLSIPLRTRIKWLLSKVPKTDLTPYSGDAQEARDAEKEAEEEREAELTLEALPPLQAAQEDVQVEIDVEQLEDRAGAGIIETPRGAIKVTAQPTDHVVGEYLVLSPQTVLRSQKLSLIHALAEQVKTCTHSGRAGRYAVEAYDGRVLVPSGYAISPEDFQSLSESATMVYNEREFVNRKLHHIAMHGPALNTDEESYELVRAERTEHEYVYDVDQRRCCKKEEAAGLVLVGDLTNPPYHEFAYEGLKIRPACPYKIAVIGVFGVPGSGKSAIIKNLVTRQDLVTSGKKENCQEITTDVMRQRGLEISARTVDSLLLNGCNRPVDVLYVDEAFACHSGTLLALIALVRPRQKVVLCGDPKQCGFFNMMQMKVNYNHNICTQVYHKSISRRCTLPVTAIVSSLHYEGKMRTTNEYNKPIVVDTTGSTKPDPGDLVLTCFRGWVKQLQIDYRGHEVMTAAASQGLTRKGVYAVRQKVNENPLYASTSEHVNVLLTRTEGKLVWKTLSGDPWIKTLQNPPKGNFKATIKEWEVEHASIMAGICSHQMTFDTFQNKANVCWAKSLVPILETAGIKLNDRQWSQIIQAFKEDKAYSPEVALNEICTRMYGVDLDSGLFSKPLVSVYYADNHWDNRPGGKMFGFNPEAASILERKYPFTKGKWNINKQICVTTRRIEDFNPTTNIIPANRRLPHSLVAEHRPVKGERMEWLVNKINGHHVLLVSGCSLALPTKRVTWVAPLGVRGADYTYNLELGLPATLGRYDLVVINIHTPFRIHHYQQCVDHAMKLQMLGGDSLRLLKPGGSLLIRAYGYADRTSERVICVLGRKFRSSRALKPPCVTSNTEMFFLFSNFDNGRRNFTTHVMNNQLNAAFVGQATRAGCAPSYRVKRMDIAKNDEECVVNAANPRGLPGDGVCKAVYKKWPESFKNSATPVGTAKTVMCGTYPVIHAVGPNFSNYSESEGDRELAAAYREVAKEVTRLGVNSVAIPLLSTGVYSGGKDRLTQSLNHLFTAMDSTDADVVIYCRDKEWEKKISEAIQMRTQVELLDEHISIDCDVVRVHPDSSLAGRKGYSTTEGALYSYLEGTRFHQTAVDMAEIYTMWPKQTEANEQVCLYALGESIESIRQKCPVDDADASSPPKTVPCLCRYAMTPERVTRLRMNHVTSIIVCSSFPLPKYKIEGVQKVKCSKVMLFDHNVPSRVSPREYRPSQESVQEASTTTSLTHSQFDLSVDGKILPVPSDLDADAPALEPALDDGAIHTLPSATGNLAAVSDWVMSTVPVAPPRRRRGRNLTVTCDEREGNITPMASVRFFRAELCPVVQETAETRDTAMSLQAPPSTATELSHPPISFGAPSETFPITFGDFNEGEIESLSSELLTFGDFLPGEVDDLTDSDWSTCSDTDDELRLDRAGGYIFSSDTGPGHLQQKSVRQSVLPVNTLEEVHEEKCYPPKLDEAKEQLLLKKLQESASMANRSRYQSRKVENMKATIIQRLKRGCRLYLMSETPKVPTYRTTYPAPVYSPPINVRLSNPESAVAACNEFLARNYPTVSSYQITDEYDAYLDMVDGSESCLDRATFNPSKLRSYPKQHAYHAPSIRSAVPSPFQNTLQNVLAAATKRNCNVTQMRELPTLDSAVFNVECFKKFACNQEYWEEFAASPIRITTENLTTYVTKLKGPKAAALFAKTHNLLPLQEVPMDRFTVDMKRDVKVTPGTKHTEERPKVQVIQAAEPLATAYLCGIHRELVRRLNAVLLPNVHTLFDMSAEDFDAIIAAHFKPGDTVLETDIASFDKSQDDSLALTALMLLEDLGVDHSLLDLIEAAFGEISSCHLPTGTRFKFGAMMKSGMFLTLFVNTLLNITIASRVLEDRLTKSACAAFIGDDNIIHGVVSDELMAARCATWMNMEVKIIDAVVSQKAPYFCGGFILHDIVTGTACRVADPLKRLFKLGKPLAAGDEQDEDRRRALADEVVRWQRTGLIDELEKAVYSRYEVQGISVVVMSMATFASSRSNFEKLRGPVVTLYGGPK

Compound	Potency
CCN(c1ncnc2c1cnn2-c1ccc(C)cc1)C1CCCCC1	inactive
CCOc1ccc(NC(=O)c2c(NC(=O)Cc3ccccc3)sc3c2CCC(C)C3)cc1 (configuration not stated)	3.38 µM (active)
CC(Nc1ncnc2ccc(-c3ccc4c(c3)OCO4)cc12)c1ccco1 (configuration not stated)	inactive
Cc1cn2nc(C(=O)NC3CCCC3)cc2c(N2CCSCC2)n1	inactive
CCN(CC)c1cc(CCC(=O)NCc2cc(F)ccc2F)ccn1	inactive
Cc1ccc(CNC(=O)CSC2=Nc3ccccc3C3=NC(C)C(=O)N23)cc1 (configuration not stated)	inactive
COc1ccc(NC(=O)CSc2nnc(-c3nnn(-c4ccc(F)cc4)c3C)o2)cc1	inactive
COCC(=O)N(C[C@H]1O[C@@H](CC(=O)NC2CC2)[C@H](O)[C@@H]1O)C[C@H]1O[C@@H](CC(=O)NC2CC2)[C@H](O)[C@@H]1O	inactive
Cc1noc(C)c1S(=O)(=O)N1CC(C(=O)NC2CCCCC2)C2(CCOCC2)C1 (configuration not stated)	inactive
O=C(Nc1nc(-c2ccccc2)cs1)c1ccncc1NS(=O)(=O)c1ccc(-c2ccccc2)cc1	inactive
COc1ccc2oc(=O)c(-c3cn4c(n3)sc3cc(OC)ccc34)cc2c1	inactive
CCS(=O)(=O)N1CCc2cc(C(=O)NCc3ccc(OC)cc3)ccc21	inactive
COC(=O)CC[C@@H](C)C1CCC2C3CCC4C[C@H](OC(C)=O)CCC4(C)C3C[C@H](O)C21C (some centres not stated)	inactive
CN1CCN(C(=O)c2ccc(-c3cnc4c(O)ccc(C(=O)O)c4c3)cc2)CC1	inactive
O=C(NCC(c1ccco1)S(=O)(=O)c1cccs1)c1ccc(F)cc1 (configuration not stated)	inactive
Cc1cccc(NC(=O)CSc2ncc(-c3ccccc3)[nH]2)c1C	inactive
COc1ccc(NC(=O)Cn2c(=O)n(CCC(C)C)c(=O)c3cccnc32)cc1Cl	inactive
COc1cc(OC)cc(C(=O)NCCc2csc3nc(-c4ccccc4F)nn23)c1	inactive
Clc1ccccc1CSc1nncn2c1cc1occc12	inactive
CN(C)c1cccc(-c2cnc(Nc3cnccn3)c3c2CCO3)c1	inactive
O=C(Nc1cc(C(F)(F)F)ccc1Cl)c1ccc2c(c1)CCN2S(=O)(=O)c1ccccc1	inactive
CCOc1ccc(NC(=O)c2c(NC(=O)Cc3ccccc3)sc3c2CCCCC3)cc1	8.91 µM (active)
Cc1ccc(-c2ccc(=O)n(CCNC(C)c3ccco3)n2)cc1 (configuration not stated)	inactive
C[C@H]1CC[C@@H]2N(C1)C[C@@H]1[C@H]([C@@H](O)[C@H](O)[C@]3(O)[C@H]1C[C@@]14OC5(O)[C@@H](C[C@@H](O)[C@@H]31)[C@]4(C)CC[C@@H]5O)[C@]2(C)O	inactive

Compound	Potency
Cc1ccc(Cl)cc1NC(=O)C1CCCN(c2cnccn2)C1 (configuration not stated)	inactive
CCOc1ccc(NC(=O)Cn2c(C)ccc(C#N)c2=O)cc1	inactive
O=C(CSc1nccn1C1CCCC1)Nc1cc(C(F)(F)F)ccc1Cl	inactive
Cc1cc(C)cc(NC(=O)CSc2nc(=O)n(CCN3CCOCC3)c3c2CCC3)c1	inactive
CCc1ccc(C(=O)CC2(O)C(=O)N(CCc3ccccc3)c3ccc(Br)cc32)cc1 (configuration not stated)	inactive
COc1ccc(-c2ccc3ncn(C4CC4)c(=O)c3n2)cn1	inactive
O=C(c1cccc(F)c1)N1CCCC(CN2CCOCC2)CC1 (configuration not stated)	inactive
CCOC(=O)N1CCc2c(sc3c2c(=O)n(Cc2ccccc2)c(=O)n3CC(=O)Nc2cccc(C)c2)C1	inactive
CC1CCN(S(=O)(=O)c2ccc3c(ccn3CCC(=O)NCc3ccc(N(C)C)cc3)c2)CC1	inactive
OCC1(CCCc2ccccc2)CCCNC1 (configuration not stated)	inactive
COc1ccc(-c2nc(S(=O)(=O)c3ccccc3)c(N3CCCCC3)o2)cc1	11.2 µM (active)
CN1CCCN(C(=O)CN2CC3CC(C2)[C@H]2CCCC(=O)N2C3)CC1 (some centres not stated)	inactive
COc1ncccc1-c1cc(-c2cn[nH]c2)c2cncn2c1	inactive
CC1(C)[C@H](Cc2cc(-c3ccccc3)on2)C[C@@H]1NCC1CC1	inactive
Cc1nc(C(=O)N2CCn3nc(Cc4ccccc4)cc3C2)cs1	inactive
C=C1C(=O)OC2C=C(C)CC/C=C(\CO)CC(O)C12 (configuration not stated)	inactive
O=C(NCC(c1ccc2c(c1)OCO2)N1CCN(c2ccccc2)CC1)C(=O)Nc1ccccc1F (configuration not stated)	inactive
CCc1ccc(NC(=O)C(=O)NNC(=O)Cc2ccc(Cl)c(Cl)c2)cc1	inactive
CC(C)NC(=O)c1nn(-c2ccccc2F)nc1CO	inactive
Cc1cc(C(=O)NC2CC(c3cc(=O)[nH]cn3)C2)cc(S(N)(=O)=O)c1C (configuration not stated)	inactive
COc1ccc(Cl)cc1S(=O)(=O)N1CCC(c2ccncc2)CC1	inactive
COC(=O)c1c(NC(=O)CCCOc2ccccc2)sc2c1CCC(C)C2 (configuration not stated)	inactive
Cc1ccc(Cl)cc1NC(=O)/C(C#N)=C\c1cn(Cc2ccc(F)cc2)c2ccccc12	inactive
